Test [1] is described as follows: NCI Yeast Anticancer Drug Screen. Data for the rad50 strain (AID 155).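 Also: 0% = growth of vehicle-only cultures of the same strain.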 The note with it: S. cerevisiae rad50 strain growth inhibition; at 50.0 µM; active compounds read high. A digest of the protocol: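 Compounds were tested on a yeast strain with an engineered DNA damage repair alteration; the reported value is growth inhibition normalised to vehicle treatment.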
Test [2] is described as follows: NCI Yeast Anticancer Drug Screen. Data for the mec2-1 strain (AID 157). The settings on record: S. cerevisiae mec2-1 strain, at 50.0 µM, active compounds read high. A digest of the protocol:
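Readout is yeast growth inhibition, normalised to vehicle-treated controls, in the mec2-1 strain exposed to compound.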

Test [3] is described as follows: NCI Yeast Anticancer Drug Screen. Data for the sgs1 mgt1 strain (AID 161).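 Also: 0% = growth of cultures given vehicle only.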 The note with it: S. cerevisiae sgs1 mgt1 strain, at 50.0 µM, active compounds read high. A digest of the protocol:
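Growth of a repair-deficient yeast mutant was monitored after compound treatment and expressed as inhibition relative to vehicle-treated cultures.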

A short description of test [4]: NCI Yeast Anticancer Drug Screen. Data for the cln2 rad14 strain (AID 165).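 Also: 0% = growth equal to vehicle treated cultures.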 The settings on record: S. cerevisiae cln2 rad14 strain, at 50.0 µM, active compounds read high. A digest of the protocol:
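Relative to vehicle controls, growth inhibition of compound-treated cln2 rad14 yeast was recorded.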

Test [5] is described as follows: NCI Yeast Anticancer Drug Screen. Data for the bub3 strain (AID 167). The note with it: S. cerevisiae bub3 mutant strain, at 50.0 µM, active compounds read high. A digest of the protocol: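 Growth of a checkpoint-deficient yeast mutant is measured after compound exposure. Values represent inhibition relative to vehicle.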
Test [6] is described as follows: NCI Yeast Anticancer Drug Screen. Data for the mlh1 rad18 strain (AID 175). The note with it: S. cerevisiae mlh1 rad18 strain growth inhibition; at 50.0 µM; active compounds read high. A digest of the protocol:
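Test agents were incubated with a yeast strain of defined genotype (DNA damage repair defect). Inhibition of growth was derived by comparison with vehicle-exposed cultures.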

Compounds without any hit were thinned out: in the full panel of roughly 79,000, 15% have a hit. Unmarked numbers belong to inactive results. Active and inactive are the calls of the source. Rule as the data show it: active = growth inhibition above about 70%; inactive = the rest.

With `CCCC(=O)c1ccc(=O)n(C)c1`, the growth inhibition is 18.2% in test [1]; 9.8% in test [2]; -4.4% in test [3]; -2.1% in test [4]; 14.4% in test [5]; 17.9% in test [6].
Turning to `O=S(=O)(OCC1CC2C=CC1C2)c1ccc(Br)cc1` (centres undefined), the growth inhibition in test [1] was -15.6%; in test [2], 7.45%; in test [3], -3.7%; in test [4] it was 6.85%; in test [5], 54.9%; in test [6] it was 3.65%.
Regarding `O=c1c2[nH]cnc2ncn1Cc1ccccc1`, the growth inhibition in test [1] was 0.95%; in test [2] it was 1.35%; in test [3], 0.3%; in test [4] it was -32.5%; in test [5], -20.6%; in test [6], -6.25%.
For the molecule `N#Cc1cccc(N2C(=O)c3c(c(-c4ccccc4)c(-c4ccc(Sc5ccc(-c6c(-c7ccccc7)c7c(c(-c8ccccc8)c6-c6ccccc6)C(=O)N(c6cccc(C#N)c6)C7=O)cc5)cc4)c(-c4ccccc4)c3-c3ccccc3)C2=O)c1`, the growth inhibition in test [1] is -48.6%; in test [2], -44.2%; in test [3], -41%; in test [4], -14.8%; in test [5], -68.8%; in test [6], -60.8%.
As to `Cc1cc2c(CC(=O)O)[nH]nc2c(C(=O)O)c1C`, the growth inhibition in test [1] was 1.4%; in test [2] it was -10.4%; in test [3], -13.2%; in test [4], 4.8%; in test [5], 8.25%; in test [6], -0.55%.
In the case of `CCOC(=O)C1=CC(C)(C(=O)OCC)Nc2c(nc(SC)n(C)c2=O)N1` (centres undefined), the growth inhibition was -19.4% in test [1]; -21.2% in test [2]; -16.3% in test [3]; 16.8% in test [4]; -1.55% in test [5]; 14.2% in test [6].
As for `COc1ccc2c(c1OC)C1CCCCC1SCC2=O` (centres undefined), the growth inhibition was 14.4% in test [1]; 6.85% in test [2]; 0.7% in test [3]; 5.75% in test [4]; 12.5% in test [5]; -16.4% in test [6].
Consider `CN(C)CCNC(=O)Cn1cnc2cccc([N+](=O)[O-])c2c1=O`, for which the growth inhibition in test [1] was 34.5%; in test [2], 17%; in test [3], 4.85%; in test [4], 20.6%; in test [5] it was 20.9%; in test [6], -34.6%.
As for `CCCCNC(=S)/N=C/c1c(O)c2ccccc2[nH]c1=O`, the growth inhibition was -39.7% in test [1]; -15.2% in test [2]; -52.9% in test [3]; -18.9% in test [4]; 3.9% in test [5]; -41% in test [6].
Take `COc1ccc(NC(=O)C(=O)C2NC(=S)NC2=O)c(OC)c1` (centres undefined): the growth inhibition in test [1] was 34.4%; in test [2], 16.5%; in test [3] it was 11.6%; in test [4] it was 15.3%; in test [5], 3%; in test [6], 3.2%.
Consider `O=C1CCCC2C1C1CCCC(=O)C21` (centres undefined), for which the growth inhibition is 6.95% in test [1]; -7.45% in test [2]; 3.1% in test [3]; 0.9% in test [4]; 3.15% in test [5]; 20.2% in test [6].
Consider `O=C1CC(=O)c2cccc3cccc1c23`, for which the growth inhibition is 42.8% in test [1]; 22.7% in test [2]; 44.4% in test [3]; 7.35% in test [4]; 47.9% in test [5]; 27.1% in test [6].
Regarding `CNC(=O)Nc1ccc(Cl)cc1C(=O)O`, the growth inhibition in test [1] was -26.2%; in test [2], 2.45%; in test [3] it was -15.7%; in test [4], -72.2%; in test [5], -13.7%; in test [6], -7.45%.
On to `O=C(O)CCNCC(=O)O`, for which the growth inhibition in test [1] is -28.1%; in test [2], -32.6%; in test [3], -21.9%; in test [4], 3.2%; in test [5], -21.7%; in test [6], -23.6%.
As to `BrC1=C(c2ccccc2)SC(Br)=C(c2ccccc2)S1`, the growth inhibition in test [1] is 1.55%; in test [2], 4.45%; in test [3], 1.2%; in test [4], 21.7%; in test [5] it was 5.45%; in test [6] it was 3.75%.
As to `COC(=Nc1cccc2ccccc12)Nc1cccc2ccccc12`, the growth inhibition in test [1] was 1.95%; in test [2], -3.5%; in test [3], -4.35%; in test [4], 7.95%; in test [5], -2.3%; in test [6], -2%.
`Cc1ccc([N+](=O)[O-])cc1NC(=O)C(=O)C1CCC2=C(Sc3ccccc3N2)C1=O` (centres undefined): the growth inhibition in test [1] was 0.5%; in test [2] it was -16.9%; in test [3], -9.45%; in test [4], -17.9%; in test [5], -0.4%; in test [6], -5.85%.
Take `COc1ccc2[nH]c3c(C)c4c(c(C)c3c2c1)CN(C)CC4`: the growth inhibition in test [1] was 3.7%; in test [2], 4.95%; in test [3], -17.2%; in test [4] it was -1.25%; in test [5] it was -7.6%; in test [6], -5.85%.
Turning to `CC(=O)Nc1ccc(/C=C2\N=C(c3ccccc3)OC2=O)cc1`, the growth inhibition in test [1] was 15.9%; in test [2], -1.75%; in test [3] it was 11.8%; in test [4], -49%; in test [5], -10.9%; in test [6], 10.3%.
With `N#CCCOC(=O)Nc1cccc(Cl)c1`, the growth inhibition in test [1] is 41.7%; in test [2], 15.4%; in test [3], 27.3%; in test [4] it was 7.3%; in test [5] it was -7.2%; in test [6], 33.6%.
As to `NC(=O)C(CCc1ccccc1)(CCc1ccccc1)c1ccc2ccccc2c1`, the growth inhibition is 19.5% in test [1]; 11.2% in test [2]; -2.85% in test [3]; 6.6% in test [4]; 29.8% in test [5]; 46% in test [6].
For the molecule `CCOCCOC(=O)/C=C/c1ccccc1`, the growth inhibition in test [1] is 17.6%; in test [2], -9.6%; in test [3], -4.35%; in test [4] it was -46.8%; in test [5] it was 8.15%; in test [6], -3.15%.
Turning to `CO[C@H]1C[C@H]2[C@@H]3CCC4=CC(=O)CC[C@]4(C)[C@H]3CC[C@]2(C)[C@@]1(O)C(=O)CO`, the growth inhibition in test [1] is -7.35%; in test [2], -9.25%; in test [3] it was -17%; in test [4], -14.9%; in test [5] it was -11.7%; in test [6], -27.6%.
`O=C1CCCS(=O)(=O)CCC1`: the growth inhibition was 7.4% in test [1]; 11.5% in test [2]; -8.2% in test [3]; -3.5% in test [4]; 0.9% in test [5]; 54.1% in test [6].
For the molecule `O=C(Cc1ccccc1)N(Cc1ccccc1)Cc1ccccc1`, the growth inhibition in test [1] is 96.8% (active); in test [2], 98.7% (active); in test [3] it was 98.8% (active); in test [4], 91.9% (active); in test [5], 92.4% (active); in test [6], 97.9% (active).
As to `CC(=O)Oc1cccc2c1ccc1nonc12`, the growth inhibition was 1.75% in test [1]; 0.35% in test [2]; -2.2% in test [3]; -49.8% in test [4]; -11.4% in test [5]; -3% in test [6].
In the case of `CC(SC(C)C(=O)N/N=C/C=C\c1ccccc1)C(=O)N/N=C\C=C\c1ccccc1` (centres undefined), the growth inhibition in test [1] is 15.1%; in test [2] it was 5%; in test [3] it was 1.05%; in test [4], 7.8%; in test [5], 4.05%; in test [6], 33.7%.
As to `O=C1C(=O)c2ccccc2C(O)=C1Br`, the growth inhibition in test [1] was 27.9%; in test [2], 39.4%; in test [3], 49.4%; in test [4], -61%; in test [5], 28.4%; in test [6] it was 29.8%.
Consider `CN(C)c1cc2c(cc1N(C)C)-c1ccccc1C2`, for which the growth inhibition is 9.85% in test [1]; 6.5% in test [2]; 13.9% in test [3]; -0.2% in test [4]; 10.1% in test [5]; 28.9% in test [6].
In the case of `CC(=O)C1CCC2C3CCC4CC5(CCC4(C)C3C(=O)CC12C)NC(C(=O)O)CS5` (centres undefined), the growth inhibition in test [1] was 2.25%; in test [2] it was 3.4%; in test [3], 5.85%; in test [4], -6.25%; in test [5] it was -0.6%; in test [6], -1.35%.
With `CC(C)(C)c1[nH]ncc1CCC(=O)Nc1ccc(Cl)cc1Cl`, the growth inhibition in test [1] is -0.6%; in test [2], -1.95%; in test [3], -5.85%; in test [4], 1.1%; in test [5], -16.1%; in test [6], 4.05%.
For the molecule `CC(=O)NCC(O)c1ccc([N+](=O)[O-])cc1` (centres undefined), the growth inhibition is -23.3% in test [1]; -31.1% in test [2]; 1.4% in test [3]; 7% in test [4]; -14.1% in test [5]; -23% in test [6].
For the molecule `Cc1ccc(S(=O)(=O)Nn2c(O)c(C#N)c(-c3ccc(N(C)C)cc3)c(C#N)c2=O)cc1`, the growth inhibition was -6.7% in test [1]; -20.1% in test [2]; -44.5% in test [3]; 1.7% in test [4]; -19.1% in test [5]; -20.9% in test [6].
Turning to `CC(C)=CCC(OC(=O)C=C(C)C)c1cc(O)c2c(O)ccc(O)c2c1O.[Mn]` (centres undefined), the growth inhibition was 36.1% in test [1]; 47.2% in test [2]; 25.4% in test [3]; 54.1% in test [4]; 46% in test [5]; 87.3% (active) in test [6].
Regarding `NNc1cc(S(=O)(=O)O)cc(C(=O)O)c1O`, the growth inhibition is 14.5% in test [1]; 49% in test [2]; 31.4% in test [3]; -1.65% in test [4]; 42.1% in test [5]; 39.9% in test [6].
On to `COc1cc(/C=C2\SC(=S)N(C=C3C(=O)NC(=O)NC3=O)C2=O)cc(OC)c1OC`, for which the growth inhibition in test [1] was 7.5%; in test [2], -0.75%; in test [3] it was 19.1%; in test [4] it was 11.8%; in test [5], 7%; in test [6], 5.65%.
On to `Nc1ncnc(N)c1NC(=O)c1ccc(SCc2ccccc2)cc1`, for which the growth inhibition in test [1] is -7.15%; in test [2], 20.9%; in test [3] it was 27.5%; in test [4] it was -21.2%; in test [5] it was 22.5%; in test [6], 22.2%.
As to `CC1COC(c2ccc(Cl)cc2)O1` (centres undefined), the growth inhibition in test [1] was 12.2%; in test [2], 18.1%; in test [3], 22%; in test [4] it was 20.4%; in test [5], -1.25%; in test [6], 12.7%.
In the case of `O=C(O)CCSC1=NCCN1`, the growth inhibition in test [1] was -32.8%; in test [2], -44%; in test [3], -26.1%; in test [4], 16.6%; in test [5], -42.9%; in test [6], -10.6%.
